Screening data deposited in PubChem by National Center for Advancing Translational Sciences (NCATS).
MCF10A rereplic = DNA re-replication induction in MCF 10a cells; 350,000 compounds, 2.9% hits; Potency, µM (doses to about 46.1 µM), for the others: top-dose activity, positive = re-replication, usual class: activators; MCF 10A DNA re-replication, Hoechst nuclear intensity, 48 h; note: % of control where 0% means no effect; nearly all actives have a fitted effect of over 50% in size
KB-3-1 tox = KB-3-1 parental cell cytotoxicity; AID 1347075; 400,000 compounds, 1.4% hits; Potency, µM (titrated, usually from 46.1 µM), hits mostly cytotoxic; KB-3-1 viability, CellTiter-Glo ATP luminescence, 72 h; note: % is set by controls: 0 for no effect and ±100 for the full control effect; nearly all actives have a fitted effect of over 60% in size
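Luminescent ATP read-out (CellTiter-Glo) measures survival of drug-naive KB-3-1 cells after 72 h compound exposure at 37 °C. Titration series was screened from lowest to highest concentration, with DMSO vehicle plates as background controls.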
ELG1 repair inh = blocks ELG1-dependent DNA repair in HEK293T cells; HEK293T ELG1-luciferase reporter, luminescence, 16 h; DNA damage induced by 5-fluorouridine; Potency, µM (top dose mostly 46.1 µM), inactives show at the highest dose activity change, negative = inhibition, usual class: inhibitors; 330,000 compounds, 2.3% hits; note: % is set by controls: 0 for no effect and ±100 for the full control effect; nearly all actives have a fitted effect of over 55% in size
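Step one: seed 2,000 cells per well. Step two: pin-transfer compound or DMSO alongside 5-fluorouridine. Step three: incubate 16 hr, 37 °C, 5% CO2. Step four: add ONE-Glo, wait 30 min, read luminescence.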
SW480 rerep = inducers of DNA re-replication in SW480 colon cancer cells. Potency, µM (series often up to 46.1 µM), without a hit: top-dose re-replication activation, hits mostly activators. SW480 DNA re-replication, Hoechst DNA content imaging, 48 h. AID 624297. 340,000 compounds, 1.8% hits; note: % of control where 0% means no effect; nearly all actives have a fitted effect of over 55% in size
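Compounds, transferred as 23 nL by pin tool, were incubated with cells for 48 hr; DNA content per nucleus was then quantified by Hoechst staining and fluorescence plate imaging.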
KB-V1 MDR tox = KB-V1 MDR subline cytotoxicity | KB-V1 MDR cells viability, CellTiter-Glo, 72 h | 400,000 compounds, 3.4% hits | Potency, µM (series often up to 46.1 µM), hits mostly cytotoxic; note: % is set by controls: 0 for no effect and ±100 for the full control effect; nearly all actives have a fitted effect of over 60% in size
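Cells of the MDR subline KB-V1 are plated, dosed with compound at multiple concentrations, and incubated 72 h at 37 degrees C; CellTiter-Glo is then added and luminescence read after 10 min.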
An asterisk follows results filed as active; i = inactive; ? = inconclusive; / = no result shown. In the library only some 8.2% were active in any assay of this set; here they are far more common. Calls come from the whole dose curve; as a rule, active = well fitted curve in the direction sought with a large enough effect; inconclusive = small, poorly fitted or top-dose-only effect, or another doubt; inactive = no such curve, though single readings can be large; an effect the other way counts as inactive or inconclusive. Potency is the fitted concentration of half-maximal effect.

SMILES | MCF10A rereplic | KB-3-1 tox | ELG1 repair inh | SW480 rerep | KB-V1 MDR tox
Cc1cc(C)nc(Nc2ncc(O)n2-c2ccc(C)c(Cl)c2)n1 | 2% | i | ? | -11% | i
COc1cccc(-c2nc(NC(C)C)c3ccccc3n2)c1O | ? | ? | 5.2µM* | 9% | ?
CSc1ccc(CNCCCN(C)C)cc1 | 0% | i | -18% | -2% | i
CC(C)(C(=O)O)c1ccc([C@H](O)CCCN2CCC(C(O)(c3ccccc3)c3ccccc3)CC2)cc1 | 0% | / | 8% | -14% | /
CCOC(=O)N1CCC(Nc2nc3ccccc3n3nnnc23)CC1 | ? | i | -3% | 8% | 2.3µM*
C=CCc1c(C)nc(-c2ccccc2)nc1N/N=C/c1ccccc1 | ? | i | ? | -66% | i
COc1ccc(N(C)S(=O)(=O)c2cccc(C(=O)NC3=NCCS3)c2)cc1 | -12% | i | ? | 2% | i
O=C(NCCC1=CCCCC1)C(=O)NCC(c1ccco1)N1CCN(c2ccc(F)cc2)CC1 (stereo unspecified) | 9% | i | -7% | -100% | 2.6µM*
C#CCOc1ccc(/C=C2\SC(=S)N(Cc3cccnc3)C2=O)cc1 | 21µM* | 21µM* | 12% | 15µM* | ?
CCN(CC)Cc1nc2c(c(=O)[nH]1)C1(CCCCC1)Cc1ccccc1-2 | 5.8µM* | i | -1% | ? | i
COc1ccc(N2CCN(C(=O)c3cccc(N4C(=O)C5C6C=CC(C6)C5C4=O)c3)CC2)cc1 (stereo unspecified) | 11% | i | -3% | -9% | i
N#C/C(=C\Nc1ccc2c(c1)OCCO2)c1nc(-c2ccccc2)cs1 | ? | i | 3% | ? | i
COc1ccc(N2CCN(C(=O)Oc3ccc([N+](=O)[O-])cc3)CC2)cc1 | / | i | / | / | i
S=P(N1CC1)(N1CC1)N1CC1 | ? | i | 5% | 2.1µM* | i
COc1cc(OC)c(Nc2cc(C)nc3ncnn23)cc1Cl | / | i | / | / | i
CCC1=C[C@@H]2CN(C1)Cc1c([nH]c3ccccc13)[C@@](C(=O)OC)(c1cc3c(cc1OC)N(C)[C@H]1[C@@](O)(C(=O)OC)[C@H](OC(C)=O)[C@]4(CC)C=CCN5CC[C@]31[C@@H]54)C2 | / | 0.029µM* | / | / | ?
O=C(CBr)c1ccc(Oc2ccc(C(=O)C[n+]3cccc(Br)c3)cc2)cc1 | / | i | / | / | i
CCC1(C)N=C(c2ccc3c(c2)OCO3)CC(c2ccccc2O)N1 (stereo unspecified) | 7.3µM* | i | ? | 15µM* | i
CCN(CC)CCNC(=O)c1cc(Br)c(N)cc1OC | -1% | i | 6% | -9% | i
COc1ccc(-c2cn(-c3ccc(Cl)cc3)c3[n+]2CCCCC3)cc1 | ? | 9.2µM* | 12µM* | 3% | i
COc1ccc(C(=O)c2c(N)c(C(=O)Nc3cccc(OC)c3)c3ccccn23)cc1 | / | i | / | / | i
O=C(N=Nc1c(O)[nH]c2ccccc12)c1cccc(S(=O)(=O)Nc2ccccc2Cl)c1 | 1% | i | 13% | -85% | i
Cc1cc(Cl)c(S(N)(=O)=O)cc1OCC(=O)NC1CCCCC1 | 11% | / | -14% | -1% | /
CCOc1ccc(N(C)c2ccc(/C=C3/SC(=S)NC3=O)cc2)cc1 | 4.1µM* | i | -15% | ? | i
COc1ccccc1C=CC(=O)C=Cc1ccccc1OC | 3.3µM* | ? | / | 8.2µM* | ?
SMILES | MCF10A rereplic | KB-3-1 tox | ELG1 repair inh | SW480 rerep | KB-V1 MDR tox
N#Cc1ccc(C(=O)N2CCCCC2c2cc(C(=O)NCc3ccccc3)no2)cc1 (stereo unspecified) | / | i | / | / | i
CSc1nc(C)c2c(n1)N(c1ccc(C(C)C)cc1)CC2 | 8% | i | 0% | 14% | 8.2µM*
CCC(C)(C)NC(=O)C(c1ccc(C)cc1)N(Cc1cccs1)C(=O)c1ccc2c(c1)OCCO2 (stereo unspecified) | -3% | i | -17% | -1% | 18µM*
CCC(C)c1ccccc1N1CC(C(=O)NCCC2=CCCCC2)CC1=O (stereo unspecified) | -5% | i | -17% | 2% | 23µM*
CCOc1cc(/C=C2\CN(C)C/C(=C\c3ccc(O)c(OCC)c3)C2=O)ccc1O | 0.73µM* | 7.3µM* | 23µM* | 1.6µM* | 21µM*
Cn1nnnc1Sc1ncnc2scc(-c3ccc(C(F)(F)F)cc3)c12 | 2.1µM* | ? | 6.5µM* | 6% | 18µM*
COc1cc2ccccc2cc1C(=O)OCc1nc2ccsc2c(=O)[nH]1 | ? | i | -9% | 4% | i
CC(C)=NNC(=O)c1c(O)c2ccccc2[nH]c1=O | 9.2µM* | i | -18% | 11% | i
COc1ccc(CN(C)C(=O)/C=C/c2ccc(S(=O)(=O)N3CCOCC3)cc2)cc1F | 8% | i | 23µM* | -2% | ?
Cc1ccc(N=Cc2c(O)n(-c3nccs3)c(=O)c3ccccc23)cc1 | 4% | i | 18µM* | -1% | i
Oc1ccc(C2=NN(c3ccccc3)C(c3ccc(F)cc3)C2)cc1 (stereo unspecified) | 5.8µM* | i | -8% | 23µM* | i
O=C(/C=C/c1ccc(S(=O)(=O)N2CCOCC2)cc1)NC(=S)Nc1ccc(Cl)cc1Cl | 16µM* | i | 6% | ? | i
COc1cc2nc(/C=C/c3cc(OC)c(OC)c(OC)c3)sc2cc1SC | ? | 23µM* | 12µM* | ? | 10µM*
CCc1c(C(=O)NC2CCCc3ccccc32)[nH]c(C)c1C(C)=O (stereo unspecified) | -4% | ? | ? | 2% | i
COc1cc(OC)c(NC(=O)CCc2c(C)nc3c4c(C)cc(C)nc4nn3c2C)cc1Cl | / | i | / | / | i
COc1cccc(CNC(=O)Cc2ccc(-c3ccccc3)cc2)c1 | 10µM* | ? | -24% | ? | ?
CCCC(=O)N1CCN(c2ccc([N+](=O)[O-])cc2Cl)CC1 | -4% | i | -7% | -3% | i
Cc1ccc2nc(C)c3c(c2c1)OC(C(C)(Cl)Br)C3 (stereo unspecified) | 7% | i | -26% | 4% | ?
N#CC(C#N)=C1C=CC=CN1/C(=C\c1ccco1)C(=O)c1ccc(-c2ccccc2)cc1 | 3.3µM* | i | ? | / | i
